The term inhibition denotes the percentage by which the read-out fell short of the control.

The structures appear in SMILES notation.

Sequence of Estrogen receptor beta (Homo sapiens) (Q92731 whole entry, looked up): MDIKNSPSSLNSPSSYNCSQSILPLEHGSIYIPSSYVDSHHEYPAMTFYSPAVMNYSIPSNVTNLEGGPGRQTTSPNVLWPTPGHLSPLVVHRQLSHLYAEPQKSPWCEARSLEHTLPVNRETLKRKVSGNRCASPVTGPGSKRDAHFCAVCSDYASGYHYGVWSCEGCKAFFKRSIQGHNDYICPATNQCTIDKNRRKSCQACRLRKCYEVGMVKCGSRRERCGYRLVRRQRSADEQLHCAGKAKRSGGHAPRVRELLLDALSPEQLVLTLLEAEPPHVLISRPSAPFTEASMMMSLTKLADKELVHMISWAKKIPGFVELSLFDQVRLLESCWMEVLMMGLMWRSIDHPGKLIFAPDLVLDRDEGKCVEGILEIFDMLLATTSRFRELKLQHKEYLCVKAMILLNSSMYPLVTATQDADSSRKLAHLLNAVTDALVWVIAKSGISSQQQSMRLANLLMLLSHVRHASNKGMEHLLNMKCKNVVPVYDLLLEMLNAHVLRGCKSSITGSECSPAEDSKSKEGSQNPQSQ

The assay addresses Estrogen receptor beta (Homo sapiens) (UniProt Q92731). The experiment in a line: ERbeta ligand binders by competition, primary screen, cell-based, Cos7 ERbeta-GFP, flow cytometry (AID 1210).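 Further: 0% = DMSO vehicle wells and 100% = complete loss of labeled estradiol signal.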 The settings on record: fluorescent estrogen binding, ligand binding inhibition, at 0.1 µM, stronger effect = higher value. In general terms: A flow cytometer gives signals particle by particle.
In turn, `COc1ccc(N2Cc3cccc(C(=O)N4CCN(C(=O)c5ccco5)CC4)c3C2=O)cc1` yielded an inhibition of 27%. The value for `CC(=O)NC12CC3CC(C1)CC(C(=O)OCC(=O)Nc1ncc(Cl)c(C)c1Cl)(C3)C2` was 3%; that for `CC1CCCN(c2nc3c(c(=O)[nH]c(=O)n3C)n2Cc2ccccc2Cl)C1` (configuration not stated) was 32%; that for `O=c1oc2ccccc2cc1-c1ccc(O)cc1` was 3%.

As to `CCCNCC1COc2ccccc2O1` (configuration not stated), the inhibition came out at 41%. `O=C(Oc1ccc(-c2cnc3ccccc3n2)cc1)c1ccc(Br)o1` displayed an inhibition of 29%. For `CCn1c(SCC(=O)Nc2ccc3c(c2)oc2ccccc23)nnc1-c1ccc(N)cc1`, the inhibition turned out to be 18%.

For the compound `COc1ccc(NC(=O)C(c2ccccc2)N(C)C(=O)c2ccc(=O)[nH]c2)cc1` (configuration not stated), the inhibition was determined as 56%. The same measure for `O=[N+]([O-])c1cc(/C=N/N2CCN(C3c4ccccc4-c4ccccc43)CC2)ccc1Cl`: 2%; for `COc1ccc2c(c1)C1C=CCC1C(c1cc3c(cc1Br)OCO3)N2` (configuration not stated): 41%. The same measure for `COc1cc(-c2nc3ccccn3c2/N=C/c2ccccc2)ccc1O`: 9%.

`C=CCn1c(=O)c(C#N)cc2c(=O)n3ccccc3nc21` returned an inhibition of 22%.

Source of the values: PubChem BioAssay AID1210 (NMMLSC, 2008).
